Measurements taken from PubChem BioAssay.
Where “and” joins values, the source holds several entries; their conditions need not be identical. Equal entries are not always repeated. Calls of active or inactive are those of the source.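 How the source made its calls, unless noted: active means inhibition at or above 50% relative to wild type and mutant plate controls; inactive means inhibition below 50%.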

Columns and labels:
[1] = inhibitors of TNFa-induced NFkB p65 translocation, primary screen, imaging, HUVEC, MLSMR starter and 10KST1 sets (AID 438;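 active means inhibition above 20% together with a positive visual image hit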;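 further: compound added about 3h40 before a 20 min TNFalpha stimulation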;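 on inhibition: signal is the nuclear over cytoplasmic p65 intensity ratio per well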); settings: HUVEC TNFa-induced p65 nuclear translocation; cell count: measured here: nuclei count (cytotoxicity indicator), at 2.08 µM; inhibition: at 2 µM, stronger effect = higher value, 0% TNFa-plus-vehicle, 100% no-TNFa wells
[2] = inhibitors of mutant huntingtin aggregation, primary screen, imaging, exon1htt(103Q)mCFP cells, high-content imaging (AID 483;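 active means visual image review flags a hit and inhibition of aggregation exceeds 20%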;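 further: compound exposure lasted 3 days before fixation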;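 on nuclei count: percent of the per-plate median nuclei count of sample wells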); settings: exon1htt(103Q)mCFP cell line, aggregate imaging, at 2 µM; inhibition of aggregation: stronger effect = higher value; nuclei count: measured here: cell count, toxicity
[3] = inhibitors of E-selectin induction by TNFa, primary screen, imaging, HUVEC, immunofluorescence, MLSMR starter and 10KST1 sets (AID 487;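 active means visually confirmed hit in the image check and inhibition above 20%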;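 on inhibition: signal is fraction of cell area covered by stained E-selectin grains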;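 on nuclei count: 100% = median nuclei count of all wells on the same plate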); settings: HUVEC TNFalpha-induced E-selectin immunofluorescence imaging, at 2 µM; inhibition: stronger effect = higher value; nuclei count: measured here: cell number, toxicity
[4] = DUSP6 inhibitors restoring Erk phosphorylation by chemical complementation, primary imaging in DUSP6-transfected HeLa (AID 609;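 active means compounds giving at least 50% inhibition in the cell-based MKP-3 phosphatase rescue imaging test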;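 on inhibition: phospho-Erk level distribution per well compared with pooled transfected vehicle control wells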); settings: HeLa MKP-3 transfected, phospho-Erk imaging KS statistic, at 10 µM, cells stimulated with TPA for 15 min
[5] = target: Dual specificity protein phosphatase 6 (Homo sapiens) (UniProt Q16828); assay: as above; settings: HeLa MKP-3 transfected, phospho-Erk imaging KS statistic; at 10 µM; stronger effect = higher value; cells stimulated with TPA for 15 min
[6] = target: Voltage-gated potassium channel subunit beta-2 (Rattus norvegicus) (UniProt P62483); assay: KvBeta enzyme negative modulators, primary screen, biochemical, NADPH fluorescence (AID 622;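 active means fluorescence slope higher than the sample average by over 3 SD, cut at about -0.22 in these data, passing the limit was not always enough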;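 further: slope of raw intensity against log time taken from 70 to 1610 s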); settings: recombinant KvBeta, 4-cyanobenzaldehyde reduction, at 10 µM, stronger effect = higher value
[7] = target: Voltage-gated potassium channel subunit beta-2 (Rattus norvegicus) (UniProt P62483); assay: KvBeta positive modulators, primary screen, biochemical, NADPH fluorescence (AID 623;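 active means NADPH fluorescence slope more negative than the mean of all samples by about 3 SD, 99.7% confidence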;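 further: fluorescence intensity change per second fitted from 20 to 320 s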); settings: Recombinant KvBeta, NADPH fluorescence decrease slope, 10 min; at 10 µM; stronger effect = lower value
[8] = target: Alpha-2C adrenergic receptor (Homo sapiens) (UniProt P18825); assay: modulators of alpha2C/GIRK thallium flux, primary screen, cell-based, HEK293 alpha2C/GIRK1/2 (AID 624;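 active means fluorescence slope after compound addition differing from the mean of all screened samples at 99.7% confidence, in either direction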;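 further: slope of fluorescence ratio to pre-addition baseline per second over 15 to 24 s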); settings: thallium flux BTC fluorescence, at 10 µM, actives lie on both sides
[9] = inhibitors of larval lipid processing in zebrafish, primary screen, whole organism, PED6 fluorescence, gall bladder and intestine (AID 686;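 active means a full or partial loss of lipid-probe fluorescence in the fish gall bladder, intestine or both, judged by eye; inactive means no fluorescence loss, or compound toxic to the fish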;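 further: larvae 5 to 7 days old with five fish per well; signal comes from phospholipase A2 cleavage of quenched PED6 carried via bile; overnight exposure to compound and PED6 before scoring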); settings: Zebrafish larvae PED6 lipid processing, fluorescence scoring; screened at 20 µM (by protocol)
[10] = inhibitors of Chlamydomonas gravitaxis, primary screen, whole organism, Chlamydomonas reinhardtii, WT vs cilia-less mutant, absorbance, 96-well (AID 463189); settings: OD600 absorbance, 2 days, at 10 µM, stronger effect = higher value;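 further: 0% = wild type cc124 cells in DMSO and 100% = ciliumless bld1 mutant cells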
[11] = inhibitors of Sendai virus-induced IRF3 signaling, primary screen, TLR/RLR signaling modifier project, cell-based, Sendai virus stimulus, luciferase, 10K MLSCN set (AID 602276;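 active means inhibition at or above 50% at 10 µM; inactive means inhibition below 50%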;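 further: firefly luciferase from ISG56 promoter only with Renilla not read in this screen; 0% = Sendai virus plus DMSO and 100% = medium plus DMSO without virus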); settings: HEK293 RL24 IRF3 luciferase reporter, at 10 µM, stronger effect = higher value
[12] = inhibitors of poly I:C-induced TLR3 signaling, primary screen, cell-based, poly I:C stimulus, luciferase, 10K MLSCN set (AID 602277;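 active means inhibition of the reporter signal at or above 50%; inactive means inhibition below 50%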); settings: HEK293-TLR3 RL24 IRF3 luciferase reporter, at 10 µM, stronger effect = higher value
[13] = target: Muscarinic acetylcholine receptor M4 (Homo sapiens) (UniProt P08173); assay: compounds altering M4/GIRK thallium flux, either direction, primary screen, M4 allosteric agonist project, cell-based, HEK293 M4/GIRK, BTC-AM (AID 625;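 active means fluorescence slope after compound addition differing from the mean of all tested samples at 99.7% confidence, mostly higher but some lower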;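 further: thallium influx through GIRK channels coupled to M4 in HEK293 cells with BTC-AM dye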); settings: at 10 µM, actives lie on both sides
[14] = measured here: cell density z-score
[15] = measured here: nuclear c-Myc green intensity z-score
[16] = measured here: nuclear pErk red intensity z-score, stronger effect = higher value

Dual specificity protein phosphatase 6 (Homo sapiens), sequence (Q16828 whole entry, looked up): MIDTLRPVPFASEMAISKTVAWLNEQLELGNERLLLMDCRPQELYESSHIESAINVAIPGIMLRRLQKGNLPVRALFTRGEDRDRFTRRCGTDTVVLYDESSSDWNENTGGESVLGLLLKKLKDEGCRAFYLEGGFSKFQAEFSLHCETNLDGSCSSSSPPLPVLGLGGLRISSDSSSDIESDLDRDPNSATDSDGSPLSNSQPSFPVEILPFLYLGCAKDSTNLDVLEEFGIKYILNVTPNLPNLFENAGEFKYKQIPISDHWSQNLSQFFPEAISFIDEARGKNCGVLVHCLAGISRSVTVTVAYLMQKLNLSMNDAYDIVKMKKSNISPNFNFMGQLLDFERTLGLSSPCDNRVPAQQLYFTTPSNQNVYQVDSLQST
Alpha-2C adrenergic receptor (Homo sapiens), sequence (P18825 whole entry, looked up): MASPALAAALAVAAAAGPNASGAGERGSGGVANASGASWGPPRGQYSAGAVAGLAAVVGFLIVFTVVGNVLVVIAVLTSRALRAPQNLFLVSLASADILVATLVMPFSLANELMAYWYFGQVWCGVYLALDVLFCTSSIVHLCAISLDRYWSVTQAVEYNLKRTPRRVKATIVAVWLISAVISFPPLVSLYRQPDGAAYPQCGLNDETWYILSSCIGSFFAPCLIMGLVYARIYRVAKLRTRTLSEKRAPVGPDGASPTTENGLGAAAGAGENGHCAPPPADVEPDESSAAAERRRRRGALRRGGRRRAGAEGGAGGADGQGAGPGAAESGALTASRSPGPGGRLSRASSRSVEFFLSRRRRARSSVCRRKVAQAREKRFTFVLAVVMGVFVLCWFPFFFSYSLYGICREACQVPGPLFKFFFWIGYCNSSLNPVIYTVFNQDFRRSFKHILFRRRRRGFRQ
Voltage-gated potassium channel subunit beta-2 (Rattus norvegicus), sequence (P62483 whole entry, looked up): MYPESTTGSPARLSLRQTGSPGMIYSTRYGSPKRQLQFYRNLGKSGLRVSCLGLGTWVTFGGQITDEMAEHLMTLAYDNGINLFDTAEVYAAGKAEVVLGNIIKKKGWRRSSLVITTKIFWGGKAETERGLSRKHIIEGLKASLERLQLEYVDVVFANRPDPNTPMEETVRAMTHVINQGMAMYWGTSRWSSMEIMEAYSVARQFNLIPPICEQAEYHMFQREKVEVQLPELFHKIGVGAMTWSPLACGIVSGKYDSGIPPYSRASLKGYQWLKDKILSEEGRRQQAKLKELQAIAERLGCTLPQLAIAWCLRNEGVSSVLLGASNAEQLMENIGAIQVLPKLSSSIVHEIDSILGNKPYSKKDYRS
Muscarinic acetylcholine receptor M4 (Homo sapiens), sequence (P08173 whole entry, looked up): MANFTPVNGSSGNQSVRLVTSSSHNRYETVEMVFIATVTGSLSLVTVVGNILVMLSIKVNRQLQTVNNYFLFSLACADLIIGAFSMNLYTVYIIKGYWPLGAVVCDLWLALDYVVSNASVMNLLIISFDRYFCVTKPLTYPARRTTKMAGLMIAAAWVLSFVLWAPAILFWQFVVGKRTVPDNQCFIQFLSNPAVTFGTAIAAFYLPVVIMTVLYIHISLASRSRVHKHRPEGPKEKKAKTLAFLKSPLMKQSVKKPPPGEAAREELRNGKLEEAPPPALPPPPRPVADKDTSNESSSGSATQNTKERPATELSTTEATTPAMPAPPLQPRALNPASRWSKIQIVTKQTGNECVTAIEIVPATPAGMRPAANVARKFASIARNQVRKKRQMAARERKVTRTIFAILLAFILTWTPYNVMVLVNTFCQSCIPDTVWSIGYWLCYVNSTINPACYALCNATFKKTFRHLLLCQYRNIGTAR

COc1ccc(C2/C(=C(/O)c3ccccc3)C(=O)C(=O)N2c2ncccn2)cc1OC (configuration not stated)
cell count [1]: 460
inhibition [1]: -0.7% (inactive)
inhibition of aggregation [2]: 2.3% (inactive)
nuclei count [2]: 108%
inhibition [3]: -7.4% (inactive)
nuclei count [3]: 151%
z-score [4, 14]: -0.394
z-score [4, 15]: 1.14
z-score [4, 16]: -0.858
inhibition [5]: 11.4% (inactive)
fluorescence slope [6]: -0.338 (inactive)
NADPH fluorescence slope [7]: -3.2e-05 (inactive)
slope [8]: 0.00532 (inactive)
outcome [9]: inactive
inhibition [10]: -1.92% (inactive)
inhibition [11]: 7.62% (inactive)
inhibition [12]: 3.83% (inactive)

C[C@]12CC[C@@H]3c4ccc(O)cc4CC[C@H]3[C@@H]1CCC2=O
cell count [1]: 576
inhibition [1]: -0.3% (inactive)
inhibition of aggregation [2]: 3.1% (inactive)
nuclei count [2]: 98%
inhibition [3]: -80.9% (inactive)
nuclei count [3]: 120%
z-score [4, 14]: -8.47
z-score [4, 15]: 2.04
z-score [4, 16]: 2.06
inhibition [5]: 17.3% (inactive)
fluorescence slope [6]: -0.463 (inactive)
NADPH fluorescence slope [7]: -3.3e-05 (inactive)
slope [8]: 0.00425 (inactive)
outcome [9]: inactive
inhibition [10]: -0.014% (inactive) and 40.8% (inactive)
inhibition [11]: 8.21% (inactive)
inhibition [12]: 34.8% (inactive)

CCOC(=O)c1[nH]c2ccc(Br)cc2c1NC(=O)CNC
cell count [1]: 737
inhibition [1]: 5.1% (inactive)
inhibition of aggregation [2]: -0.9% (inactive)
nuclei count [2]: 113%
inhibition [3]: -29% (inactive)
nuclei count [3]: 141%
z-score [4, 14]: -0.195
z-score [4, 15]: 0.821
z-score [4, 16]: 0.769
inhibition [5]: 11.9% (inactive)
fluorescence slope [6]: -0.518 (inactive)
NADPH fluorescence slope [7]: -6.6e-05 (inactive)
fluorescence slope [13]: 0.00596 (inactive)
outcome [9]: inactive
inhibition [10]: -9.05% (inactive)
inhibition [11]: 18.6% (inactive)
inhibition [12]: 33.1% (inactive)

CCc1cc2c(=O)c(-c3cscn3)coc2cc1O
cell count [1]: 406
inhibition [1]: -6.1% (inactive)
inhibition of aggregation [2]: -9.9% (inactive)
nuclei count [2]: 59.7%
inhibition [3]: -99% (inactive)
nuclei count [3]: 103%
z-score [4, 14]: -2.75
z-score [4, 15]: 2.51
z-score [4, 16]: -1.53
inhibition [5]: 1.98% (inactive)
fluorescence slope [6]: -0.528 (inactive)
NADPH fluorescence slope [7]: 4e-05 (inactive)
slope [8]: 0.00552 (inactive)
outcome [9]: inactive
inhibition [10]: -8.67% (inactive)
inhibition [11]: 20.6% (inactive)
inhibition [12]: 26.3% (inactive)

CC(=O)OCC(=O)[C@@]12OC3(CCCC3)O[C@@H]1C[C@H]1[C@@H]3CCC4=CC(=O)C=C[C@]4(C)[C@@]3(F)[C@@H](O)C[C@@]12C
cell count [1]: 609
inhibition [1]: -5.2% (inactive)
inhibition of aggregation [2]: -15.8% (inactive)
nuclei count [2]: 51.6%
inhibition [3]: -15.3% (inactive)
nuclei count [3]: 118%
z-score [4, 14]: 0.724
z-score [4, 15]: 0.328
z-score [4, 16]: 0.81
inhibition [5]: 5.42% (inactive)
fluorescence slope [6]: -0.54 (inactive)
NADPH fluorescence slope [7]: -2.6e-05 (inactive)
slope [8]: 0.0055 (inactive)
outcome [9]: inactive
inhibition [10]: 22.1% (inactive)
inhibition [11]: 8.27% (inactive)
inhibition [12]: 39.3% (inactive)

C[C@]12CCC(=O)C=C1CC[C@@H]1[C@@H]2C(=O)C[C@@]2(C)[C@H]1CC[C@]2(O)C(=O)CO
cell count [1]: 603
inhibition [1]: -6% (inactive)
inhibition of aggregation [2]: 21.4% (inactive)
nuclei count [2]: 102%
inhibition [3]: -119% (inactive)
nuclei count [3]: 120%
z-score [4, 14]: -0.503
z-score [4, 15]: -1.16
z-score [4, 16]: 1.19
inhibition [5]: -4.44% (inactive)
fluorescence slope [6]: -0.503 (inactive)
NADPH fluorescence slope [7]: -3.1e-05 (inactive)
slope [8]: 0.00463 (inactive)
outcome [9]: inactive
inhibition [10]: -0.81% (inactive) and 2.73% (inactive)
inhibition [11]: 10.2% (inactive)
inhibition [12]: 21.1% (inactive)

CSc1ccccc1NC(=O)c1c(Br)cnn1C
cell count [1]: 559
inhibition [1]: -4.3% (inactive)
inhibition of aggregation [2]: 33.5% (active)
nuclei count [2]: 58.2%
inhibition [3]: 26.1% (inactive)
nuclei count [3]: 130%
z-score [4, 14]: -0.962
z-score [4, 15]: -0.8
z-score [4, 16]: 0.479
inhibition [5]: -2.47% (inactive)
fluorescence slope [6]: -0.453 (inactive)
NADPH fluorescence slope [7]: -5.8e-06 (inactive)
slope [8]: 0.00569 (inactive)
outcome [9]: inactive
inhibition [10]: 4.29% (inactive)
inhibition [11]: 5.4% (inactive)
inhibition [12]: 4.72% (inactive)

O=C(/C=C/c1ccccc1)c1ccccc1
cell count [1]: 614
inhibition [1]: -6.5% (inactive)
inhibition of aggregation [2]: -4.6% (inactive)
nuclei count [2]: 98.3%
inhibition [3]: -56.5% (inactive)
nuclei count [3]: 113%
z-score [4, 14]: 0.266
z-score [4, 15]: 0.631
z-score [4, 16]: 0.428
inhibition [5]: 23.2% (inactive)
fluorescence slope [6]: -0.452 (inactive)
NADPH fluorescence slope [7]: -2.2e-05 (inactive)
slope [8]: 0.0047 (inactive)
outcome [9]: inactive
inhibition [10]: 21.2% (inactive)
inhibition [11]: -12.6% (inactive)
inhibition [12]: -54.9% (inactive)

CN(Cc1ccccc1)Cc1c[nH]c2ccccc12
cell count [1]: 531
inhibition [1]: -15.1% (inactive)
inhibition of aggregation [2]: -1% (inactive)
nuclei count [2]: 83.3%
inhibition [3]: -35.1% (inactive)
nuclei count [3]: 121%
z-score [4, 14]: -0.293
z-score [4, 15]: -1.22
z-score [4, 16]: -1.11
inhibition [5]: -4.27% (inactive)
fluorescence slope [6]: -0.409 (inactive)
NADPH fluorescence slope [7]: -4.2e-05 (inactive)
slope [8]: 0.00379 (inactive)
outcome [9]: inactive
inhibition [10]: 22.7% (inactive)
inhibition [11]: 13.3% (inactive)
inhibition [12]: 24.2% (inactive)

CCOC(=O)N1CCN(C(=O)c2cn(CC)c3cc(N4CCN(C)CC4)c(F)cc3c2=O)CC1
cell count [1]: 544
inhibition [1]: 2.6% (inactive)
inhibition of aggregation [2]: 15.1% (inactive)
nuclei count [2]: 96%
inhibition [3]: -20.9% (inactive)
nuclei count [3]: 121%
z-score [4, 14]: 0.456
z-score [4, 15]: 0.816
z-score [4, 16]: -1.34
inhibition [5]: -7.28% (inactive)
fluorescence slope [6]: -0.267 (inactive)
NADPH fluorescence slope [7]: 1.3e-05 (inactive)
slope [8]: 0.00518 (inactive)
outcome [9]: inactive
inhibition [10]: 15.7% (inactive)
inhibition [11]: 21.5% (inactive)
inhibition [12]: 21.4% (inactive)

CCCCCC(=O)N1CC2(C)CN(C(=O)CCCCC)CC(C)(C1)C2=O
cell count [1]: 482
inhibition [1]: 3.2% (inactive)
inhibition of aggregation [2]: -8.1% (inactive)
nuclei count [2]: 97.5%
inhibition [3]: -94.9% (inactive)
nuclei count [3]: 101%
z-score [4, 14]: 0.798
z-score [4, 15]: 0.672
z-score [4, 16]: 0.65
inhibition [5]: 7.42% (inactive)
fluorescence slope [6]: -0.352 (inactive)
NADPH fluorescence slope [7]: -4.5e-05 (inactive)
slope [8]: 0.00564 (inactive)
outcome [9]: inactive
inhibition [10]: 24% (inactive)
inhibition [11]: 6.58% (inactive)
inhibition [12]: 21.5% (inactive)
